Four molecules from ChEMBL document CHEMBL1961873, “Compounds: GSK PKIS; Assays: Nanosyn kinase panel” (2012) can be followed below.

A word on the inhibition: it is the change of the read-out against control, counted positive when it falls.

Assay [1] addresses T1, Mitogen-activated protein kinase 12 (Homo sapiens) (UniProt P53778).
T1 sequence (whole entry): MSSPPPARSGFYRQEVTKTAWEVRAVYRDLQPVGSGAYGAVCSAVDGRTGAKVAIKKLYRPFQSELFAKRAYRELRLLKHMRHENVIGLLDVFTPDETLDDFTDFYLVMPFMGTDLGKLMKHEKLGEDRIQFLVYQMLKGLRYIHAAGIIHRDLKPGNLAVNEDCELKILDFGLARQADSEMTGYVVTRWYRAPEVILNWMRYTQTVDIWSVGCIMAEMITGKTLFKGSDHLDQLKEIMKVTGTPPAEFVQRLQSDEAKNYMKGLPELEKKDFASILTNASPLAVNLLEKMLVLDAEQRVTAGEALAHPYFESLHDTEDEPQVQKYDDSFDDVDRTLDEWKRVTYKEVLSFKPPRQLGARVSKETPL
The following applies: at 1 µM.

For assay [2], the target named is SRSF protein kinase 1 (Homo sapiens) (UniProt Q96SB4). The settings on record: at 0.1 µM.
For assay [3] the target is unchanged. The following applies: at 1 µM.
The target in assay [4] is Phosphatidylinositol 4,5-bisphosphate 3-kinase catalytic subunit alpha isoform (Homo sapiens) (UniProt P42336). The settings on record: at 0.1 µM.
The target is the same in assay [5]. The following applies: at 1 µM.
Assay [6] concerns the target T2, Phosphatidylinositol 4,5-bisphosphate 3-kinase catalytic subunit delta isoform (Homo sapiens) (UniProt O00329).
T2 sequence (whole entry): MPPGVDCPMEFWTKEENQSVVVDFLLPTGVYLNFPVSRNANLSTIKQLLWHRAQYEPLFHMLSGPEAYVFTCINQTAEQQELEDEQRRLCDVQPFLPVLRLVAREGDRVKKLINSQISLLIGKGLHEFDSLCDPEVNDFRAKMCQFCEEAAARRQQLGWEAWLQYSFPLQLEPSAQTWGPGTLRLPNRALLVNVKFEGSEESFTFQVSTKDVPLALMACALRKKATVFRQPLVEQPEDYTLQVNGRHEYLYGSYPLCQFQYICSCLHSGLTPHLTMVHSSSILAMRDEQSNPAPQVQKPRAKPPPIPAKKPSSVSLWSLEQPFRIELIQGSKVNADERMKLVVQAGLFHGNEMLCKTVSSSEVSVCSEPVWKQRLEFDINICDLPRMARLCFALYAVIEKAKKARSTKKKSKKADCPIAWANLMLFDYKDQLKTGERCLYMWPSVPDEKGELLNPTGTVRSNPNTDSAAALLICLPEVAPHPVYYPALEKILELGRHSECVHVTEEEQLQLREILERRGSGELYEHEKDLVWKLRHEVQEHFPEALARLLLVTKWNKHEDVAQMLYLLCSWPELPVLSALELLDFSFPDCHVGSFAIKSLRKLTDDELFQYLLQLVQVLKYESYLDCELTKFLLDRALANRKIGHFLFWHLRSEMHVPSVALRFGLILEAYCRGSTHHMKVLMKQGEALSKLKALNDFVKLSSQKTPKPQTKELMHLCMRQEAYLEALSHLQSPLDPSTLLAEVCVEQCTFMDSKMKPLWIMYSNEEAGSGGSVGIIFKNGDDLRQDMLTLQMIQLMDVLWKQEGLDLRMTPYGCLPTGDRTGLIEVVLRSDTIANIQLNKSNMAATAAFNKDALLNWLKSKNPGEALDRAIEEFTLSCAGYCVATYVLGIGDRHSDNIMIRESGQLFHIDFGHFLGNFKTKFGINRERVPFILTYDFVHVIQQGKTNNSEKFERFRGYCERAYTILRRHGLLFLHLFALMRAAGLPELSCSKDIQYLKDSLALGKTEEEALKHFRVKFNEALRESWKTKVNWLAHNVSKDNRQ
The following applies: at 0.1 µM.

The target of assay [7] is T2, Phosphatidylinositol 4,5-bisphosphate 3-kinase catalytic subunit delta isoform (Homo sapiens). The following applies: at 1 µM.
In assay [8] the target is Phosphatidylinositol 4-kinase beta (Homo sapiens) (UniProt Q9UBF8). The following applies: at 0.1 µM.
Assay [9] has the same target. The settings on record: at 1 µM.
The target in assay [10] is Sphingosine kinase 1 (Homo sapiens) (UniProt Q9NYA1). The following applies: at 0.1 µM.
The target is the same in assay [11]. The settings on record: at 1 µM.
Assay [12] deals with T3, Sphingosine kinase 2 (Homo sapiens) (UniProt Q9NRA0).
T3 sequence (whole entry): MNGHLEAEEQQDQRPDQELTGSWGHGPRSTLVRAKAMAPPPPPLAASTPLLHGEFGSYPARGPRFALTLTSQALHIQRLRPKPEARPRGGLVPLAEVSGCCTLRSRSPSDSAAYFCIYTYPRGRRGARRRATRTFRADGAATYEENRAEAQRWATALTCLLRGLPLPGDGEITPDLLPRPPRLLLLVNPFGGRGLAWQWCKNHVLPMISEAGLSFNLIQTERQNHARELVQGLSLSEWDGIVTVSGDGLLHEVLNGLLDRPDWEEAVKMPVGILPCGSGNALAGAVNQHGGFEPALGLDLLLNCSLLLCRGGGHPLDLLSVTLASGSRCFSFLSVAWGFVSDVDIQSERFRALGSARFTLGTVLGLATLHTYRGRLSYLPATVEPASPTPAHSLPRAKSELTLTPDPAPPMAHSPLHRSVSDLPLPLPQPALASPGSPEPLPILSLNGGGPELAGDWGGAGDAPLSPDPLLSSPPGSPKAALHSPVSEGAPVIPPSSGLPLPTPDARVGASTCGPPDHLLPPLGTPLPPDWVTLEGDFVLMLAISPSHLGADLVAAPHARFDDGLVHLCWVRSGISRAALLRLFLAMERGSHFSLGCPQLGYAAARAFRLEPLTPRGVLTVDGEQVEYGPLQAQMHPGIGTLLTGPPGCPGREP
The following applies: at 0.1 µM.

Assay [13] addresses T3, Sphingosine kinase 2 (Homo sapiens). The following applies: at 1 µM.
Assay [14] has as its target Casein kinase II subunit alpha (Homo sapiens) (UniProt P68400). The settings on record: at 0.1 µM.
The target is the same in assay [15]. The following applies: at 1 µM.
The target in assay [16] is T4, Inhibitor of nuclear factor kappa-B kinase subunit alpha (Homo sapiens) (UniProt O15111).
T4 sequence (whole entry): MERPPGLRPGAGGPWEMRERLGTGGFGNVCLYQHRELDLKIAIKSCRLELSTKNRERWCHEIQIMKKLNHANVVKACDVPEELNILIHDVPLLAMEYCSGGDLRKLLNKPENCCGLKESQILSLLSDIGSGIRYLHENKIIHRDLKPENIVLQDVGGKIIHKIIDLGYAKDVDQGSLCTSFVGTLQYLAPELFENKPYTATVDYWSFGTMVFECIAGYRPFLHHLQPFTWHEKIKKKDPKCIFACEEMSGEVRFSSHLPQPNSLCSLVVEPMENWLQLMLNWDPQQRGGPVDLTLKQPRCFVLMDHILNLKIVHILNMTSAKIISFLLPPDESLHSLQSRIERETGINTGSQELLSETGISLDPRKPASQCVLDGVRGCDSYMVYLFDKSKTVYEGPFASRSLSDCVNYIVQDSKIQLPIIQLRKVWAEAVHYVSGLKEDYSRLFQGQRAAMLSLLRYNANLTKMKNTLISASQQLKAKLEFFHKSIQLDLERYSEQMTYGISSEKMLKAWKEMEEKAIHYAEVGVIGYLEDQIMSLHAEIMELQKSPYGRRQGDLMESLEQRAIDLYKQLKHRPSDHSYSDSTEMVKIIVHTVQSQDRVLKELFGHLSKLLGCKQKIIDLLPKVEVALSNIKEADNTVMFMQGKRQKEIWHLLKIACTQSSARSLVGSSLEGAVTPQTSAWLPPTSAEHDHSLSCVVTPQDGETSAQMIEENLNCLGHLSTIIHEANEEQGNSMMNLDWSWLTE
The settings on record: at 0.1 µM.

For assay [17], the target named is T4, Inhibitor of nuclear factor kappa-B kinase subunit alpha (Homo sapiens). The settings on record: at 1 µM.
In assay [18] the target is T5, Inhibitor of nuclear factor kappa-B kinase subunit beta (Homo sapiens) (UniProt O14920).
T5 sequence (whole entry): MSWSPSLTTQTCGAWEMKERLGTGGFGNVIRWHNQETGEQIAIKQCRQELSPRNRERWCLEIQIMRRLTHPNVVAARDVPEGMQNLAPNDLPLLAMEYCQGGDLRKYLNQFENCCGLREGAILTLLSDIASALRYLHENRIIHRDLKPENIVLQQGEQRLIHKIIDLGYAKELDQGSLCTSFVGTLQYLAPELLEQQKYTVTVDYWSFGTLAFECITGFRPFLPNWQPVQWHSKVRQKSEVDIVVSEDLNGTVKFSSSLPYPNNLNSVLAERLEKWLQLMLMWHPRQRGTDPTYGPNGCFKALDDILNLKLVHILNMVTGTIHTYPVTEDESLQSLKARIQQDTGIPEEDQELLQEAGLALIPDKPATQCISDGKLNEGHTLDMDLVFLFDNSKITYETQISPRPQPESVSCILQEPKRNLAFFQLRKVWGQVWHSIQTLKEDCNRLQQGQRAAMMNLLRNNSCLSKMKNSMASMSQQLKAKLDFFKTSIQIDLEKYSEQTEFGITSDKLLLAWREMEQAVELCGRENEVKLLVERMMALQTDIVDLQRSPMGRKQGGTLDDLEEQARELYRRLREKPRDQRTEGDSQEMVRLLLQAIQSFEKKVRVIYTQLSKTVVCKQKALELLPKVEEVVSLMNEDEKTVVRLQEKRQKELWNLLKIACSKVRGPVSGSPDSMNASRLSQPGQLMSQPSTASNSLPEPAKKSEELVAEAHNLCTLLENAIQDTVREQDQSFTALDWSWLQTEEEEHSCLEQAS
The settings on record: at 0.1 µM.

Assay [19] addresses T5, Inhibitor of nuclear factor kappa-B kinase subunit beta (Homo sapiens). The settings on record: at 1 µM.
Assay [20] deals with T6, Inhibitor of nuclear factor kappa-B kinase subunit epsilon (Homo sapiens) (UniProt Q14164).
T6 sequence (whole entry): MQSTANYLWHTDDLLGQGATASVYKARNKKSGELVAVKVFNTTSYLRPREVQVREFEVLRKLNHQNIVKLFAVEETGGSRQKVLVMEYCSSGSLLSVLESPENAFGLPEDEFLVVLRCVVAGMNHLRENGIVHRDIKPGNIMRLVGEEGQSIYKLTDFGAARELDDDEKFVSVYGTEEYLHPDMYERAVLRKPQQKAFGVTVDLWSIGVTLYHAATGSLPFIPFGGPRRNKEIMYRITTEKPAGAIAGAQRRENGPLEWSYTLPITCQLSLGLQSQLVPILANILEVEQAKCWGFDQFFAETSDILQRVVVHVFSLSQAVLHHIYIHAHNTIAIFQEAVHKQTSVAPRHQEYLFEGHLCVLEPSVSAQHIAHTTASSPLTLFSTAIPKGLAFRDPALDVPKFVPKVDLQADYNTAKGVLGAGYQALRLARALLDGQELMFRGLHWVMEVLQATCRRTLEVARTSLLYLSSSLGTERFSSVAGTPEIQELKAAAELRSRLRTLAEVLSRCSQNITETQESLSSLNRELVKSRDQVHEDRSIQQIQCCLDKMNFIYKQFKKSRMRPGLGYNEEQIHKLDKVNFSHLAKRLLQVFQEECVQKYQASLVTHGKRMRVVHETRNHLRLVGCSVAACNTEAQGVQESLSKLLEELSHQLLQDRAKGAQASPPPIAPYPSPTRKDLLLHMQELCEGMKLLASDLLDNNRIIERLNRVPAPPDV
The following applies: at 0.1 µM.

SRSF protein kinase 1 (Homo sapiens), sequence (Q96SB4 whole entry): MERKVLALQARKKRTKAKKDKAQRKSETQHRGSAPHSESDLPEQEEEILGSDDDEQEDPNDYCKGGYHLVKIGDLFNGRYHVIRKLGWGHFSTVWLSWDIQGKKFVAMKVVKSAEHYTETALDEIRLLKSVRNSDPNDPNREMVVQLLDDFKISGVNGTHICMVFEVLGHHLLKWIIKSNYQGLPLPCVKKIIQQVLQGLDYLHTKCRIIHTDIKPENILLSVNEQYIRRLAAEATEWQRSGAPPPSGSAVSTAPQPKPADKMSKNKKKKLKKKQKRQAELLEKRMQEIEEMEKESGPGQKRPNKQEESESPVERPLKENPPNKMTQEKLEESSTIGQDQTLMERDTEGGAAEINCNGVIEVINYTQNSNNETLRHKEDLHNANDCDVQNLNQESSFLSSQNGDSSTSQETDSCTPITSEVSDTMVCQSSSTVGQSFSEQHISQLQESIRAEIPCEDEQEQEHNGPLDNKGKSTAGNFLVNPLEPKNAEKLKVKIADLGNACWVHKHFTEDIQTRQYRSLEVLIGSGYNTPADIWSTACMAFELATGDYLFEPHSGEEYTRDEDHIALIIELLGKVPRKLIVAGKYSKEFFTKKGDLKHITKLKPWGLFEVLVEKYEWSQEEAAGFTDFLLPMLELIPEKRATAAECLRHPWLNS
Sphingosine kinase 1 (Homo sapiens), sequence (Q9NYA1 whole entry): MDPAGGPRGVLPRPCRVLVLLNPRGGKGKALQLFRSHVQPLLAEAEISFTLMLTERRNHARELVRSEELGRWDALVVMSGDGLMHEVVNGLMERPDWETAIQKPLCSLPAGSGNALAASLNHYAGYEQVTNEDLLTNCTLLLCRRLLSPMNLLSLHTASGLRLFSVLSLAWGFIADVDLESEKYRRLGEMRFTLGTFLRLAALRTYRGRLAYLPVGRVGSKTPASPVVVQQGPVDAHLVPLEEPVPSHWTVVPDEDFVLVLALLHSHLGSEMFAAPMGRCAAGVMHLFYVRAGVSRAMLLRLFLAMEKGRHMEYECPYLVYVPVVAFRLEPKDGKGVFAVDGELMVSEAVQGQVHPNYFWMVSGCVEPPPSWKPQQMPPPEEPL
Casein kinase II subunit alpha (Homo sapiens), sequence (P68400 whole entry, looked up): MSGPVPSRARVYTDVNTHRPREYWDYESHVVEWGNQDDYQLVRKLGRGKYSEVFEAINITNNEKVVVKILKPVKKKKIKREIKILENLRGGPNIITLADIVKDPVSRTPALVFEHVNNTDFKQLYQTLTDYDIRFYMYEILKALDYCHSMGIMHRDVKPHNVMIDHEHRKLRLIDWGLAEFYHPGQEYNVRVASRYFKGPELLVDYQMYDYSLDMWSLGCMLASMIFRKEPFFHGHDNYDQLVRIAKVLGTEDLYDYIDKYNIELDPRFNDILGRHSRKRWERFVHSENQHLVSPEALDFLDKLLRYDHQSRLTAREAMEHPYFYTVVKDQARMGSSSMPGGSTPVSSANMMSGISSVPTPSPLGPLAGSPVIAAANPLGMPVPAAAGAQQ
Phosphatidylinositol 4,5-bisphosphate 3-kinase catalytic subunit alpha isoform (Homo sapiens), sequence (P42336 whole entry, canonical isoform): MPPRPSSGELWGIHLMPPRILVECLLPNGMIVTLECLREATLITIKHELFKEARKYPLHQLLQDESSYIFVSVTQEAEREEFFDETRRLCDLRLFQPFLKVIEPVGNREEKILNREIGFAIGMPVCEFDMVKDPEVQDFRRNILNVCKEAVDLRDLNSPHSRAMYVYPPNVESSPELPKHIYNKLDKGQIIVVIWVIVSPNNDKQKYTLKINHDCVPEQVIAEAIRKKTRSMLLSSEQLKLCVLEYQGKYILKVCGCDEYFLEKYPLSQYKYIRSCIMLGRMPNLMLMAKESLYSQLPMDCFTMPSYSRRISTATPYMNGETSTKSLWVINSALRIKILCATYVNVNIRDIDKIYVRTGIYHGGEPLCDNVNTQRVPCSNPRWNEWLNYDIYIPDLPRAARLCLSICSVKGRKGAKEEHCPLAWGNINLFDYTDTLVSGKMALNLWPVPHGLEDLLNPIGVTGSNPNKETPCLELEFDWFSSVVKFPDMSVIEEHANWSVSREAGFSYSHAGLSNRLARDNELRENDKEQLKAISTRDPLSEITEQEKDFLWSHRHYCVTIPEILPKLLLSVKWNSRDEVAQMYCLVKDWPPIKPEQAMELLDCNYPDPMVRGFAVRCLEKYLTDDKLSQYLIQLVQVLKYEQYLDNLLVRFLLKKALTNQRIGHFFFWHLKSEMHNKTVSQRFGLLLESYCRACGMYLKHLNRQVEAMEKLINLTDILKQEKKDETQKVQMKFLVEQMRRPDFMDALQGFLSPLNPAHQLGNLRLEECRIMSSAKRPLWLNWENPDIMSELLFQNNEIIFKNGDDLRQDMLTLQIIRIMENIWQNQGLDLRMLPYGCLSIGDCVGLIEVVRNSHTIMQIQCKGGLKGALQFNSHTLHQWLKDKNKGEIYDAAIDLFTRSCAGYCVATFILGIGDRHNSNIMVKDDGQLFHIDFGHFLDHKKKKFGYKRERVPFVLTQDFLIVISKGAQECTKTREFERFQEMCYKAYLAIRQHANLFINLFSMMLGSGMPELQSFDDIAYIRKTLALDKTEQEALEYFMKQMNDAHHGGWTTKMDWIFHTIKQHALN
Phosphatidylinositol 4-kinase beta (Homo sapiens), sequence (Q9UBF8 2-816 limits assumed): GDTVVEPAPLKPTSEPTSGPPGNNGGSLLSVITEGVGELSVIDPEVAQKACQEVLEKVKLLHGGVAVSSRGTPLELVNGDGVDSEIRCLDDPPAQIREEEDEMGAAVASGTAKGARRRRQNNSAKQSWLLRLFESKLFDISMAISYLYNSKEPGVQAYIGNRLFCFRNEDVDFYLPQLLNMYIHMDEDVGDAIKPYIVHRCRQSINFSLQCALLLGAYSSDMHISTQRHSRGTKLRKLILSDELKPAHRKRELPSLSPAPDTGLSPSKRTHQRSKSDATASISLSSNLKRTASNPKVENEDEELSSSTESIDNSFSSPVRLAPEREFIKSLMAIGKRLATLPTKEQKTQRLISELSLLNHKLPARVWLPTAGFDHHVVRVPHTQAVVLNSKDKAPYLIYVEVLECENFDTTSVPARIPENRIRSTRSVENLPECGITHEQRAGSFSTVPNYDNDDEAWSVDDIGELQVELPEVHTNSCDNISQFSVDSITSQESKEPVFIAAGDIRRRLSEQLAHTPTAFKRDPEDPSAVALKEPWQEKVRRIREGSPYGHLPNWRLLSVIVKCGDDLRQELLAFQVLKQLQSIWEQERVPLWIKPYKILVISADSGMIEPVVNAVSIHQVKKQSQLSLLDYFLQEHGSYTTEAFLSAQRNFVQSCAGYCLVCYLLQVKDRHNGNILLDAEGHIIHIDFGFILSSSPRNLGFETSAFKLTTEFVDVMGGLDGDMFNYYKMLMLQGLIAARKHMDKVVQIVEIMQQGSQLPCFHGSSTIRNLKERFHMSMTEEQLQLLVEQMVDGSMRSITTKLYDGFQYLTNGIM

Turning to `COc1ccc(COc2ccc(Cc3cnc(N)nc3N)cc2OC)cc1`, the inhibition in assay [1] was 1.41%; in [2], -0.52%; in assay [3], -2.52%; in assay [4], 0.14%; in [5], 1.07%; in assay [6], -0.96%. Besides, the inhibition was 0.68% in assay [7]; 2.15% in assay [8]; -1.98% in assay [9]; -3.33% in assay [10]; -2.38% in assay [11]; 0.09% in assay [12]. Further, the inhibition was -0.88% in assay [13]; -2.39% in [14]; -8.59% in [15]; 2.25% in [16]; -7.71% in [17]; -1.1% in assay [18]. Also, the inhibition in assay [19] was -1.34%; in [20], -1.79%.

In the case of `O=C(Nc1n[nH]c2nc(-c3ccco3)c(Br)cc12)C1CC1`, the inhibition is 2.11% in assay [1]; -4.07% in assay [2]; -5.19% in [3]; 5.44% in assay [4]; 4.94% in assay [5]; 2.6% in [6]. Besides, the inhibition was 3.08% in [7]; 0.77% in assay [8]; 5.14% in [9]; 0.46% in assay [10]; -1.04% in assay [11]; 0.57% in [12]. In addition, the inhibition in [13] is 0.07%; in assay [14], -0.1%; in assay [15] it was -1.87%; in assay [16] it was -4.07%; in assay [17] it was -2.15%; in assay [18] it was 1.61%. For the same molecule, the values for the inhibition in assay [19] and in assay [20] were 2.38% and 3.19%, respectively.

As to `CCn1c(-c2nonc2N)nc2cncc(C(=O)N3CC[C@H](N)C3)c21`, the inhibition was 3.17% in [1]; -1.03% in assay [2]; -0.35% in [3]; 5.37% in [4]; 4.64% in [5]; 3.17% in assay [6]. Besides, the inhibition in assay [7] is 3.95%; in [8] it was -6.46%; in assay [9], -9.74%; in assay [10], -0.79%; in [11], -5.44%; in assay [12], 0.23%. For the same molecule, the inhibition in [13] is -0.8%; in assay [14] it was 3.78%; in [15], 3.7%; in assay [16], 14%; in assay [17] it was 18.8%; in [18] it was 7.24%. Also, the inhibition in assay [19] came to 5.79%; in assay [20] it was 13.8%.

For the molecule `COc1ccc2cc(-c3c(-c4ccncc4)nc(-c4ccc([S+](C)[O-])cc4)n3C)ccc2c1` (stereo not given), the inhibition in assay [1] is 2.03%; in [2], -3.09%; in [3], -4.71%; in assay [4], 2.81%; in assay [5] it was 3.47%; in assay [6] it was 6.86%. Also, the inhibition in assay [7] is 3.16%; in assay [8], -2.02%; in [9], -2.26%; in [10], 0.08%; in assay [11], -3.23%; in [12], -1.61%. Besides, the inhibition was -1.21% in assay [13]; 0.27% in [14]; -4.21% in assay [15]; 3.64% in assay [16]; 0.12% in assay [17]; 3.95% in assay [18]. In addition, the values for the inhibition in assay [19] and in assay [20] were 3.93% and 4.41%, respectively.
